The list is not random: actives were taken first. Their share in the collection is about 2.4%.
HSF1 inh – HSF1 inhibition. NIH3T3-HGL HSE-luciferase, MG132-induced, luminescence 8 h; stronger effect = lower value. AID 2098. 0.77% of 300,000 active. activity change, negative = inhibition, % at 7.5 µM (by protocol);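 active = more than half of replicate wells show activity change below -50%, luminescence cut by over half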;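 note: luciferase reports HSF-1 transcriptional activity via heat shock element; 0% = median of DMSO wells and -100% = zero luminescence signal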
HSF-1 act – increases HSF-1 driven luciferase reporter signal; NIH3T3-HGL HSF-1 luciferase reporter, MG132, 8 h; 100% = twice DMSO control signal; activation, % at 9 µM; 1.7% of 300,000 active; AID 504408;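 active = mean replicate activation of at least 50% with a set share of replicates each reaching 50%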;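 note: 0% = median of the neutral control wells and 100% = twice that signal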
NOD2 RIPK2 PPI – blocks binding of human NOD2 to RIPK2; inhibition, % at 4.98 µM; CHO BLA complementation NOD2-RIPK2, CCF4 ratio; 0.38% of 360,000 active; AID 624267; O43353; in the data active = inhibition above about 21%;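 note: 0% = vehicle only and 100% = reference blocker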
Target sequence (O43353 whole entry, looked up): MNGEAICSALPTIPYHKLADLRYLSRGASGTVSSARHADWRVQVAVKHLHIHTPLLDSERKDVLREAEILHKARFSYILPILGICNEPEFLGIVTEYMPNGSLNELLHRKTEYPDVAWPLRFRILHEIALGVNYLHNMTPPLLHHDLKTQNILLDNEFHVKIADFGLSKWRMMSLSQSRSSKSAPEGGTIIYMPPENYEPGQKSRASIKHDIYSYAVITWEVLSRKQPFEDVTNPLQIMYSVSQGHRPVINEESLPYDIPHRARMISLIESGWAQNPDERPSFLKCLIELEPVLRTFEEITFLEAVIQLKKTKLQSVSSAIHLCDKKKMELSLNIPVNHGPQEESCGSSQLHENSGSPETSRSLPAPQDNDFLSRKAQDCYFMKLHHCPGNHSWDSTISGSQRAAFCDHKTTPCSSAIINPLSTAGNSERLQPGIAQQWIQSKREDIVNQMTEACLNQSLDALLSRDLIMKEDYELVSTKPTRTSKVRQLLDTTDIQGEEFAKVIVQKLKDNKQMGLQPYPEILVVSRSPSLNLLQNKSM
TLR9-MyD88 block – TLR9-MyD88 interaction inhibition; Q9NR96+Q99836; CHO BLA complementation TLR9-MyD88, CCF4 FRET ratio; inhibition, % at 4.98 µM; 0.21% of 340,000 active;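 active = inhibition above the mean over all tested compounds plus 3 SD, cut at about 21% in these data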;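 note: 0% = DMSO only wells and 100% = clavulanate BLA inhibitor control wells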
TLR4 MyD88 comp – inhibitors of human TLR4-MyD88 binding; 0.18% of 200,000 active; inhibition, % at 8.4 µM; AID 861; O00206+Q99836; HeLa CL3-4 TLR4/MyD88 BLA complementation, FRET ratio; in the data active = inhibition above about 25%;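 note: 0% = vehicle and 100% = reference inhibitor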
An asterisk follows results filed as active; / = not tested or not shown.

SMILES	HSF1 inh	HSF-1 act	NOD2 RIPK2 PPI	TLR9-MyD88 block	TLR4 MyD88 comp
CC1(C2CCC3(C)OC3C2)CO1 (centres undefined)	/	/	8.0	-2.4	/
O=C1CCC/C=C\C[C@@H](CC(=O)N(CCO)Cc2ccccc2)C(=O)N[C@H](c2ccccc2)CO1	/	/	8.5	8.6	/
Cc1ccc(NC(=O)c2nc[nH]c2C(=O)NCc2ccccc2)cc1	/	/	-4.2	4.3	/
CCOC(=O)CC(NS(=O)(=O)c1ccc(OC)c(OC)c1)c1cccc([N+](=O)[O-])c1 (centres undefined)	-0.4	3.5	2.2	-5.8	-2.8
Cc1cc(NCc2ccccn2)n2ncc(-c3ccccc3)c2n1	38.5	76.3*	-2.2	2.5	/
CCOC(=O)c1ccc(NC(=S)N2CCCC(C)C2)cc1 (centres undefined)	26.2	61.9*	4.2	-7.5	-0.1
COCCn1c(=O)[nH]c(=O)c2c1nc(-c1cc(Br)c3c(c1)OCO3)n2Cc1ccccc1	21.8	58.9*	-1.2	2.4	-21.0
Cc1nc2c(-c3ccc(F)cc3)cnn2c(N)c1-c1ccc(F)cc1	-56.5*	-62.1	-1.1	5.8	/
Cc1cnc(CNC(=O)c2csc([C@H]3C[C@H](O)[C@@H](CO)O3)n2)cn1	/	/	9.7	/	/
O=C(c1ccc(COc2ccc3c(c2)CCC3)o1)N1CCN(c2ccccc2)CC1	70.4	61.9*	-3.5	0.4	0.3
O=C(NC(=S)N1CCN(c2c(Cl)cccc2[N+](=O)[O-])CC1)c1cccs1	-94.9*	-94.5	-4.0	1.5	3.8
CCOC(=O)CSc1nc2c(sc(=S)n2Cc2ccco2)c(=O)n1-c1ccc(F)cc1	40.8	80.4*	-8.9	7.0	-4.6
N#C/C(=C\c1ccc(Sc2nc3ccccc3[nH]2)o1)c1ccccc1	43.0	71.1*	1.0	7.9	14.4
COC(=O)c1ccc(C(=O)OC)c(NC(=O)C(C)(C)C)c1	20.7	66.6*	-2.0	-3.1	-5.2
Fc1ccc(-c2csc3ncnc(N4CCN(Cc5ccccc5)CC4)c23)cc1	3.7	-4.1	1.7	-4.5	/
CC(=O)NC(=S)Nc1cccc(S(=O)(=O)NC2=NCCC2)c1	-75.8*	-80.5	-12.0	-5.0	-12.3
Nc1c(Br)cc2c(c1Br)C(O)c1ccccc1-2 (centres undefined)	/	/	2.0	-15.7	/
COc1ccc(C(=O)OCCN=C2NS(=O)(=O)c3ccccc32)cc1OC	24.7	52.5*	-12.2	-5.3	4.1
COC(=O)c1ccc(NC(=O)c2ccccc2C(=O)Nc2ccc(C(=O)OC)cc2)cc1	-29.6	-44.9	2.7	-16.5	/
COCCCn1c(=O)c2sccc2n2c(CCCC(=O)NCc3ccc(F)cc3)nnc12	-3.0	-4.6	9.5	-2.1	/
Cn1cc(/C=N/Nc2ccccc2)c2ccccc21	5.3	14.0	4.9	-1.4	0.6
O=C(NC(=O)c1ccccc1Cl)C(=O)Nc1ccc(Cl)cc1	2.3	2.5	-7.5	-0.8	/
CC(C(=O)NC(C)(C)C)n1c(-c2ccc3c(c2)OCO3)nc2ccccc21 (centres undefined)	/	/	1.1	/	/
COc1cc(C(=O)N2CCSCC2)ccc1OC1CCN(C(C)=O)CC1	-54.9*	-65.5	7.5	-3.3	/
Brc1cnc2nc(SC/C=C/c3ccccc3)[nH]c2c1	49.8	62.2*	-9.2	7.5	/
SMILES	HSF1 inh	HSF-1 act	NOD2 RIPK2 PPI	TLR9-MyD88 block	TLR4 MyD88 comp
O=S1(=O)CC(N2CCN(CCO)CC2)CN1Cc1cn(Cc2ccccc2)nn1 (centres undefined)	/	/	4.3	/	/
Cc1ccc(OCC(=O)Nc2ccc(N3CCN(S(C)(=O)=O)CC3)cc2)cc1C	35.3	60.8*	-2.1	12.4	-7.3
CCOC(=O)CC(NS(=O)(=O)c1ccc2[nH]cc(C(=O)O)c(=O)c2c1)c1ccc(OCC)c(OC)c1 (centres undefined)	44.8	88.1*	-7.0	-1.1	/
Cc1ccc(C(CNC(=O)c2ccco2)N2CCN(C)CC2)cc1 (centres undefined)	-3.5	8.5	3.7	7.9	/
CS(=O)(=O)c1ccc2nc(NC(=O)Nc3ccc(Cl)c(Cl)c3)sc2c1	-9.0	6.7	0.8	-15.2	-8.8
CC(C)n1cc(/C=N/Nc2ccc(C(=O)O)cc2)c2ccccc21	-81.9*	-84.2	6.3	-2.5	/
C=CCOc1ccc(C(c2c(C)n(C)n(-c3ccccc3)c2=O)c2c(C)n(C)n(-c3ccccc3)c2=O)cc1	-84.6*	-87.2	-2.2	4.5	/
COc1cc(/C=N/NC(=O)CC2(C)OCCCO2)ccc1OCc1ccc(Cl)cc1Cl	40.5	67.9*	14.2	-8.2	3.0
CC(C)(C)NC(=O)C(c1ccccc1F)n1c(=O)c(-c2ccco2)nc2ccccc21 (centres undefined)	/	/	-12.8	/	/
CCOc1nc(SC(C(C)=O)C(=O)Nc2ccccc2)nc(N(C)C)n1 (centres undefined)	34.4	56.5*	-1.9	0.0	10.0
CC(=O)/C(=N\Nc1ccccc1)Sc1cccc2cccnc12	166.7	187.0*	7.8	1.6	-12.1
O=C1CC(N2CCCCC2)C(=O)N1c1ccccc1 (centres undefined)	-53.0*	-61.8	15.6	-4.5	6.6
Cc1ccccc1NC(=O)COC(=O)c1ccc(C)c(S(=O)(=O)N2CCCCC2)c1	/	/	-9.0	-4.5	/
CCOC(=O)[C@]12CCCC=C1N(Cc1cccc3ccccc13)C(=O)[C@H](CC(=O)NCC1CCCCC1)C2	/	/	-16.8	/	/
COc1cc(S(=O)(=O)N2CCOCC2)ccc1NC(=O)COC(=O)c1ccc(Cl)nc1	/	/	-3.9	-5.5	/
COc1ccccc1-c1nc(C#N)c(NCCCn2ccnc2)o1	-2.3	-1.3	-12.2	14.2	/
Cc1c(C(=O)Nc2nc3ccccc3[nH]2)oc2ccccc12	30.8	67.5*	-3.7	4.2	7.2
Cc1ccc(NC(=O)c2cc(NC(=O)c3ccco3)ccc2N2CCOCC2)cc1	-64.0*	-72.0	0.9	9.0	9.2
O=C(CSc1nc2ccccc2c(=O)n1NC(=O)Cc1ccccc1)NCc1ccccc1	3.4	22.9	-7.7	-0.5	6.9
CC(=O)N1CCC(=NNC(=O)c2cccs2)CC1	18.8	54.5*	-10.1	-0.6	-10.7
CC(C)(C)Cc1c(-c2ccc(F)cc2)nc2ccc(Cl)cn12	/	/	-2.5	8.1	/
COC(C(=O)N/N=C(\C)CC(=O)Nc1ccc(Cl)cc1C)c1ccccc1 (centres undefined)	78.8	121.8*	-3.2	-8.3	-2.5
O=S(=O)(c1ccccc1F)N1CCC(c2nc3ccccc3[nH]2)CC1	-1.2	19.1	-7.4	7.3	/
Cc1cc(C(=O)CSc2ccc(F)cc2)cc(C)c1OC(=S)N(C)C	-61.9*	-65.3	-10.1	4.8	6.0
Cn1c2ccccc2c2ncn(CCC3=CCCCC3)c(=O)c21	36.5	61.0*	8.7	-13.3	-6.5
SMILES	HSF1 inh	HSF-1 act	NOD2 RIPK2 PPI	TLR9-MyD88 block	TLR4 MyD88 comp
O=C(NCc1ccccc1C(F)(F)F)C1CC(c2ccc(C(F)(F)F)cc2)=NO1 (centres undefined)	-65.3*	-72.3	-1.7	-13.8	/
CCOC(=O)C1CCN(C(=O)COC(=O)c2oc3ccccc3c2C)CC1	-4.6	-2.4	-12.6	3.5	/
O=C(O)c1ccc(N/N=C/c2cn(Cc3ccccc3F)c3ccccc23)cc1	-63.6*	-70.4	-1.8	4.7	/
COc1ccccc1C(=O)OCCCN=C1NS(=O)(=O)c2ccccc21	1.2	24.2	4.0	3.5	-3.2
CC(C)(C)c1ccc(/C=N/NC(=S)NC2CCCCC2)cc1	23.7	55.8*	-5.8	-9.9	3.4
COc1ccc(CCNc2oc(-c3ccccc3OC)nc2C#N)cc1	54.6	95.4*	8.8	-7.5	-7.9
CNC(=O)c1ccsc1NC(=O)c1ccccc1	11.1	9.3	-0.8	5.6	/
O=C(Nc1ccc(N=Nc2ccccc2)cc1)c1ccc(Cl)cc1Cl	0.8	-8.8	-8.4	4.6	-11.5
